Compound activity: PubChem, National Center for Advancing Translational Sciences (NCATS)
A selection: hits, their analogues and other compounds. The true share with any hit is near 11%.
Gal4-VP16 FLuc: VP16 counterscreen qHTS for inhibitors of ROR gamma transcriptional activity. 3.5% of 310,000 active. Drosophila S2 Gal4-VP16 UAS-luciferase, luminescence, 20 h. Potency, µM (series often up to 53.6 µM), for the others: top-dose activity, negative = inhibition, usual class: inhibitors. AID 2546, 2010;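 note: Gal4-VP16 expression switched on by copper sulfate through the metallothionein promoter; potency is the fitted concentration of half-maximal effect; % is set by controls: 0 for no effect and ±100 for the full control effect; nearly all actives have a fitted effect of over 50% in size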
SW480 rerep: A quantitative high throughput screen for small molecules that induce DNA re-replication in SW480 colon adenocarcinoma cells; SW480 DNA re-replication, Hoechst DNA content imaging, 48 h; Potency, µM (highest dose often 46.1 µM), for the others: at the top dose re-replication activation, hits mostly activators; 1.8% of 340,000 active; AID 624297, 2012; note: potency is the fitted concentration of half-maximal effect; % of control where 0% means no effect; nearly all actives have a fitted effect of over 55% in size
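Hoechst fluorescence of nuclei (405 nm excitation, 500-530 nm emission) measured by plate-scanning imager after 48 hr compound exposure at 37 C; re-replication scored as increased number of nuclei with elevated intensity.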
RORg inh: qHTS for inhibitors of ROR gamma transcriptional activity. Nuclear receptor ROR-gamma (Mus musculus), P51450. Drosophila S2 Gal4-RORgamma UAS-luciferase reporter, 20 h. Potency, µM (series often up to 53.6 µM), for inactives: at the highest dose activity change, negative = inhibition, usual class: inhibitors. 5.4% of 310,000 active. AID 2551, 2010; note: potency is the fitted concentration of half-maximal effect; % is set by controls: 0 for no effect and ±100 for the full control effect; nearly all actives have a fitted effect of over 60% in size
Target sequence (P51450 whole entry, looked up, the tested form may be a part): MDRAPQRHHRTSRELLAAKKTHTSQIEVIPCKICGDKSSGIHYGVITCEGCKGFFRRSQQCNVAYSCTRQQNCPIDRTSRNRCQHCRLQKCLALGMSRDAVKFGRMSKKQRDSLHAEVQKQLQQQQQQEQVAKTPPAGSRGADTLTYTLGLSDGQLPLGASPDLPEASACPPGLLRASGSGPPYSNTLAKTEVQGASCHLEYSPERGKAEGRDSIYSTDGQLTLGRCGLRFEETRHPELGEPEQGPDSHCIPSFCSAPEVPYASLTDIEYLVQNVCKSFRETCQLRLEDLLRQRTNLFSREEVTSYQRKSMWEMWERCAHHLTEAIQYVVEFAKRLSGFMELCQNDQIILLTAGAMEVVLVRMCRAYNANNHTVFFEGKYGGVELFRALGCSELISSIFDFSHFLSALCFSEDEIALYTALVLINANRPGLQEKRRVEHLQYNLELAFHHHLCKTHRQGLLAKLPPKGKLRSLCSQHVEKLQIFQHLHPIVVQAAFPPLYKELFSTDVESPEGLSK
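Luminescence from a UAS-regulated Photinus luciferase reporter in stably transfected Drosophila Schneider cells is measured; decreased signal marks ROR gamma inhibition. Fusion expression is induced by 700 uM copper sulfate for 20 hr.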
IL-1B inflam inh: qHTS for Inhibitors of Inflammasome Signaling: IL-1-beta AlphaLISA Primary Screen | THP-1 LPS/ATP IL-1B secretion, AlphaLISA, 16 h; hits give low values | activity change, % at 57.5 µM | 4.7% of 360,000 active; in the data active = activity change below about -50%; inconclusive = mostly about -30% to -49%; note: % is set by controls: 0 for no effect and ±100 for the full control effect
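THP-1 cells pretreated 1 hr with compounds (up to 57.5 uM final), then stimulated with LPS (250 ng/mL final) plus ATP (1.25 mM final); secreted IL-1B measured by AlphaLISA after 16 hr, decreased signal indicating inhibition.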
MCF10A rerep: A quantitative high throughput screen for small molecules that induce DNA re-replication in MCF 10a normal breast cells; 2.9% of 350,000 active; AID 624296, 2012; Potency, µM (series often up to 46.1 µM), without a hit: at the highest dose activity, positive = re-replication, actives largely listed as activators; MCF 10A DNA re-replication, Hoechst nuclear intensity, 48 h; note: potency is the fitted concentration of half-maximal effect; % of control where 0% means no effect; nearly all actives have a fitted effect of over 50% in size
* hit, by the source's call; ? = inconclusive; · = no result shown; [ ] = remark or other dose. Unless noted, calls come from the whole dose curve; as a rule, active = well fitted curve in the direction sought with a large enough effect; inconclusive = small, poorly fitted or top-dose-only effect, or another doubt; inactive = no such curve, though single readings can be large; an effect the other way counts as inactive or inconclusive.

SMILES	Gal4-VP16 FLuc	SW480 rerep	RORg inh	IL-1B inflam inh	MCF10A rerep
O=C(NNC1=NCCC1)c1cccc(S(=O)(=O)N2CCOCC2)c1	?	-8.0%	?	6.0	7.8%
Cc1ccnc(NCc2ccc(Cl)cc2)c1	-4.5%	?	-4.1%	-58.2*	10.4%
Cc1nn(-c2ccccc2)c2c1C(c1cccs1)C(C#N)=C(N)O2 (centres undefined)	15.0%	-1.3%	6.0%	-10.1	6.6%
C[C@H](NC(=O)c1nc[nH]c1C(=O)N[C@@H](CCCCNC(=O)OC(C)(C)C)C(=O)OC(C)(C)C)C(=O)OCc1ccccc1	?	-10.4%	-20.2%	0.8	?
CSCCC(/C(O)=C(\C#N)c1nc2ccccc2[nH]1)N1C(=O)c2ccccc2C1=O (centres undefined)	17.8µM*	-3.7%	11.2µM*	-12.0	1.3%
N#CC(c1ccccc1)C(CC(=O)c1ccccc1)c1ccccc1 (centres undefined)	·	·	·	-5.7	·
O=C(NCc1ccco1)c1csc2c1CCCCC2	-1.3%	10.0%	29.9%	-13.9	?
O=C(CC(Sc1ccc(Br)cc1)C(=O)O)c1ccc(F)cc1 (centres undefined)	?	?	?	-92.4*	23.1µM*
COc1cccc(Oc2ccc(N/C=C/C(=O)C(C)(C)C)cc2)c1	?	?	?	-64.7*	-2.9%
Cn1c(OCc2cccnc2)nc2c1c(=O)n(Cc1ccc(Cl)cc1)c(=O)n2C	·	-19.5%	·	17.8	10.6%
O=C(NC1CCCC1)C(c1ccncc1)N(Cc1ccccc1)C(=O)c1ccc(-c2ccccc2)[nH]1 (centres undefined)	?	?	-42.1%[10 µM]	-79.2*	?
CCOc1ccc(C2CC(=O)c3c([nH]c(C(=O)OC)c3C)C2)cc1OC (centres undefined)	-12.5%	12.7%	28.9%	15.8	12.8%
C=CCn1c(CCC(O)COCCC)n[nH]c1=S (centres undefined)	2.9%	-1.8%	-19.2%	-3.2	-1.3%
COCCCNC(=S)Nc1ccc(N2CCCCC2)cc1	?	18.1%	17.8µM*	-22.4	8.4%
CCCn1c(C2CCCN2c2nc(C)cs2)nc2cc(Cl)c(Cl)cc21 (centres undefined)	?	2.5%	?	1.3	10.4%
Cc1nc(C(F)(F)F)ccc1C(=O)N1CCC1(C)C(=O)NS(=O)(=O)c1ccc(C(C)(C)C)cc1 (centres undefined)	·	·	·	1.6	·
CCN(CC)c1ccc(/C=C/c2cc(-c3ccccc3)c3ccccc3n2)cc1	1.3%	14.6µM*	-38.4%	34.1	?
Cc1cccn2c(=O)c3cc(C(=O)NCc4ccc(F)cc4)c(=N)n(CCCN4CCOCC4)c3nc12	·	8.2µM*	·	8.4	?
CCNc1nc(=S)nc(NCc2ccccc2)[nH]1	7.08µM*	·	3.16µM*	·	·
CCn1c(-c2cc(-c3ccccc3)sc2N)n[nH]c1=S	12.6µM*	-8.3%	3.98µM*	10.7	12.0%
COc1ccc(C2/C=C\CN(CC3CCCCC3)C(Cc3ccccc3)C(=O)N2Cc2ccc(F)cc2)cc1 (centres undefined)	3.5%	·	15.5%	·	·
CC1=NN(C(=O)c2c(Br)cnn2C)C(O)(C(F)(F)F)C1 (centres undefined)	7.94µM*	-3.2%	5.62µM*	0.0	-10.5%
O=C(NC(=S)N1CCN(c2ccc([N+](=O)[O-])cc2)CC1)c1ccccc1	0.562µM*	-9.9%	0.282µM*	8.0	-6.0%
Cc1ccc(S(=O)(=O)Oc2ccc(/C=C(/NC(=O)c3ccccc3)C(=O)O)cc2)cc1	-6.8%	4.2%	14.7%	0.0	-6.0%
CC(C)c1ccc(/C=C/C(=O)NC2=NCCS2)cc1	?	·	8.91µM*	·	·
SMILES	Gal4-VP16 FLuc	SW480 rerep	RORg inh	IL-1B inflam inh	MCF10A rerep
O=C(c1cc([N+](=O)[O-])ccc1Cl)N1c2ccccc2Sc2ccccc21	5.6%	?	5.8%	?	18.4µM*
Cc1ccc(C2(C)NC(=O)N(CC(=O)N3c4ccccc4NC(=O)CC3C)C2=O)cc1 (centres undefined)	·	?	·	4.5	2.0%
O=C(Nc1cccc(-c2cn3ccccc3n2)c1)c1ccccc1	-5.8%	-10.6%	17.9%	-68.4*	1.7%
CCc1cc2cc3c(cc2nc1SCC(=O)Nc1nnc(C)s1)OCCO3	?	16.4µM*	?	-6.1	3.26µM*
NC(=S)N/N=C1\CC(c2ccc3c(c2)OCCO3)Oc2ccc(F)cc21 (centres undefined)	6.31µM*	-4.1%	6.31µM*	-11.1	6.3%
CC(C)(C)c1cc(C(=S)N2CCCC2)cc(C(C)(C)C)c1O	5.01µM*	18.8%	6.31µM*	-15.1	6.7%
O=C(CC1C(=O)NCCN1Cc1ccccn1)NCCc1ccccc1F (centres undefined)	-1.3%	2.3%	-3.0%	20.1	0.0%
CN1CCCN(C(=O)c2ccc(Cl)s2)CC1	0.9%	2.3%	6.0%	10.9	-0.3%
C=CCN1C(=O)/C(=C/c2ccc(OCC(=O)O)cc2)S/C1=N/c1nccs1	-1.3%	1.1%	5.7%	8.7	?
CN(C(=S)NC(=O)Cc1ccccc1)c1ccccc1	?	-1.9%	10µM*	-60.5*	0.1%
COc1ccc(Cc2nc(=S)[nH][nH]2)cc1Br	?	?	7.94µM*	23.0	-39.7%
CC(=O)N(Cc1cccnc1)c1cccc(-c2nc3ccccc3s2)c1	?	-4.1%	-18.0%	-61.7*	7.4%
Cc1sc2ncnc(N/N=C/c3ccc(O)cc3)c2c1C	4.47µM*	-65.3%	15.8µM*	-11.9	1.2%
CN(c1ccccc1)S(=O)(=O)c1ccc(NC(=O)c2ccccc2)cc1	-17.1%	-7.0%	?	?	16.6%
CCOC(=O)C1(C)CCCN(C(=O)c2ccc3c(c2)CCO3)C1 (centres undefined)	·	·	·	14.7	·
O=C(CC1Sc2ncnn2C1=O)Nc1ccc(Br)cc1 (centres undefined)	25.1µM*	?	?	-11.5	?
Cc1ccc(S(=O)(=O)NC(=O)C2(C)CCN2C(=O)c2ccccc2)nc1 (centres undefined)	·	·	·	-6.0	·
O=C(/C=C/c1ccccc1)NC(=S)Nc1ccc(CN2CCOCC2)cc1	?	?	3.98µM*	-109.4*	?
COc1ccc2ccccc2c1/C=N/NC(=O)c1cccc(C)c1	·	-5.7%	·	-29.2	?
OC[C@@H]1CN(CCN2CCOCC2)C[C@H](n2cnc3c(NC4CCC4)ncnc32)O1	·	·	·	8.8	·
O=C(Cn1cnc2c(OCc3ccccc3)ncnc21)N[C@H](CO)Cc1cc2ccccc2[nH]1	·	3.2%	·	-1.7	11.8%
Nc1nc(NC2CC2)c2ncn([C@H]3C=C[C@@H](CO)C3)c2n1	-15.8%	-1.5%	0.6%[10 µM]	·	2.0%
Cn1nc(-c2ccccc2)c(N2CCCCC2)cc1=O	8.7%	-14.7%	-29.5%	-4.5	?
CCn1c(=O)c(C(=O)NNC(=O)c2cccc(Cl)c2)c(O)c2ccccc21	?	?	?	11.0	23.1µM*
Cc1nnsc1C(=O)NC1CCCc2c1cnn2-c1cc(F)cc(F)c1 (centres undefined)	0.0%	-4.0%	15.6%	14.6	-1.2%
